The text below walks through data of PMC7862700, “An all-to-all approach to the identification of sequence-specific readers for epigenetic DNA modifications on cytosine”.

Holding throughout (test): DAPPL (digital affinity profiling via proximity ligation, sequencing); 10 mM Tris-HCl pH 7.5, 50 mM NaCl, 1 mM DTT, 4% glycerol, room temperature, 30 min; GST-TFs on glutathione beads, 16-mer random dsDNA library, 0.1% formaldehyde crosslink after washing; high values mean tight binding
Holding throughout (conditions): protein: recombinant; tags: N-terminal GST; dsDNA, one strand shown

For one assay, the target named is T1, FLI1 (Homo sapiens, UniProt Q01543 1-452).
T1 sequence: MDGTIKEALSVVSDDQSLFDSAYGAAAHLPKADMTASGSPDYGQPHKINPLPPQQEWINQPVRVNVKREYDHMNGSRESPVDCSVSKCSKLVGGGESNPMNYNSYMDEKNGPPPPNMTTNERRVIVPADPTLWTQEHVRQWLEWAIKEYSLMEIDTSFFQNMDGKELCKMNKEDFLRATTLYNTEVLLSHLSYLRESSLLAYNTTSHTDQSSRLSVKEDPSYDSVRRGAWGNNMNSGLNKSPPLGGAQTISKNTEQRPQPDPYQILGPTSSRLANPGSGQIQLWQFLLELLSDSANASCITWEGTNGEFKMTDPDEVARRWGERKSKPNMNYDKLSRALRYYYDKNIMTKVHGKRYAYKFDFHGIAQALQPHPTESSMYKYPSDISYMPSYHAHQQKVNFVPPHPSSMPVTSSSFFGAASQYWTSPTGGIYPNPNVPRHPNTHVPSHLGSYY
An outline of the steps: (§1)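 Each value of binding signal is a hexamer's read frequency for a factor divided by the same hexamer's frequency in the tag-only sample. Barcoded, bead-captured GST fusions of human transcription factors made in yeast were pooled with that sample and incubated with 200 nmole of a random double-stranded 16-mer DNA library in Tris/NaCl/DTT/glycerol buffer at room temperature for 30 min. Washing, 0.1% formaldehyde crosslinking, proximity ligation, PCR and Illumina NextSeq500 sequencing followed.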

The target of another assay is T2, ELK1 (Homo sapiens, UniProt P19419 1-428).
T2 sequence: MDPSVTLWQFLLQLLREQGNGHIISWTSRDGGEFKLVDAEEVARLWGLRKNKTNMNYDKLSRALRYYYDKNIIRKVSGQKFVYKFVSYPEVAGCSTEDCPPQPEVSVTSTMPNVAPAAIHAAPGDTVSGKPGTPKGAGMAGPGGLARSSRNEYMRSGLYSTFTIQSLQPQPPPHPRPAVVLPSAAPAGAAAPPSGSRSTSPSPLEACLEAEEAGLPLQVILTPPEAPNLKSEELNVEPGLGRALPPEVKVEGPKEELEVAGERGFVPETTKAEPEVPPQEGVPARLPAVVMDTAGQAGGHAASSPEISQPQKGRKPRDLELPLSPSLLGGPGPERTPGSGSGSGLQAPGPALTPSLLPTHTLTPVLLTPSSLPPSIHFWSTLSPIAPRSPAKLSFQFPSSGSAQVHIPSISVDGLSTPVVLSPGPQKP
A digest of the protocol: as §1

Another assay concerns the target T3, GABPA (Homo sapiens, UniProt Q06546 1-454).
T3 sequence: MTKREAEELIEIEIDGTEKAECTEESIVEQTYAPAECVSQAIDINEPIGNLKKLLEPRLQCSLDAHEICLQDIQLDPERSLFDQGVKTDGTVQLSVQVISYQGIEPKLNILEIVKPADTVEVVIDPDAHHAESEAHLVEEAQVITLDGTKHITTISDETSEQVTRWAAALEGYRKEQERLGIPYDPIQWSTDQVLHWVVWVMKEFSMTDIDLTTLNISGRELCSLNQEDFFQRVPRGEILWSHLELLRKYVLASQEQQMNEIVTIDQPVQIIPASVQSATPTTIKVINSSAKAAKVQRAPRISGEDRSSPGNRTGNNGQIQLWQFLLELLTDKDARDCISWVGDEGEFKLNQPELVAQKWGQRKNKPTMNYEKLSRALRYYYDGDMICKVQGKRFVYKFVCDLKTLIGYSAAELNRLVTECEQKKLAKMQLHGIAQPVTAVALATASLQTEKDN
An outline of the steps:
as §1

For a further assay, the target named is T4, ERG (Homo sapiens, UniProt P11308 1-479).
T4 sequence: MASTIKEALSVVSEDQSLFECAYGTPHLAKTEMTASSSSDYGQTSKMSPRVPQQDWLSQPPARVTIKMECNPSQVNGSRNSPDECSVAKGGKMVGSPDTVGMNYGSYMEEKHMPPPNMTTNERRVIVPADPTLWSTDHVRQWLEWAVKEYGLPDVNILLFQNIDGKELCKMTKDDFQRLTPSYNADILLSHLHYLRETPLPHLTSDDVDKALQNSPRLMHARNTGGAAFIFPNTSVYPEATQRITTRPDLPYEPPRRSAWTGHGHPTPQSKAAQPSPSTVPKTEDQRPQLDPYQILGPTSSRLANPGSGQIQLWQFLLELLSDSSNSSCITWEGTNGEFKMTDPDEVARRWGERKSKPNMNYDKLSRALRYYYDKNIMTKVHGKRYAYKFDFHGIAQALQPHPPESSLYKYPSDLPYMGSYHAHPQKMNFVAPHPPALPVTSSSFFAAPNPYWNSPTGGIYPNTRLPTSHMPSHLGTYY
A digest of the protocol:
as §1

A further assay addresses ELF1 (Homo sapiens, UniProt P32519 1-619). An outline of the steps: as §1
The next assay addresses T5, EHF (Homo sapiens, UniProt Q9NZC4 1-300).
T5 sequence: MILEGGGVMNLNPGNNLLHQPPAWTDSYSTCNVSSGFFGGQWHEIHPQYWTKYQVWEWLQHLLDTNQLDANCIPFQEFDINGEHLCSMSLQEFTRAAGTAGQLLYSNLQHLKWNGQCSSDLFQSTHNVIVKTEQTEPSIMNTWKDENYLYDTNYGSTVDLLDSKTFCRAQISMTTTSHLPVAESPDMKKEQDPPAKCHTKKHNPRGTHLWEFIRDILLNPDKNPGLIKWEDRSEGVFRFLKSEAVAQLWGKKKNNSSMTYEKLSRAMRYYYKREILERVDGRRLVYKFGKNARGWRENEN
An outline of the steps: as §1

The target of the next assay is SPI1 (Homo sapiens, UniProt P17947 1-270). A digest of the protocol: as §1
For a further assay, the target named is SPIB (Homo sapiens, UniProt Q01892 1-262). A digest of the protocol: as §1
The target of another assay is T6, ELK3 (Homo sapiens, UniProt P41970 1-407).
T6 sequence: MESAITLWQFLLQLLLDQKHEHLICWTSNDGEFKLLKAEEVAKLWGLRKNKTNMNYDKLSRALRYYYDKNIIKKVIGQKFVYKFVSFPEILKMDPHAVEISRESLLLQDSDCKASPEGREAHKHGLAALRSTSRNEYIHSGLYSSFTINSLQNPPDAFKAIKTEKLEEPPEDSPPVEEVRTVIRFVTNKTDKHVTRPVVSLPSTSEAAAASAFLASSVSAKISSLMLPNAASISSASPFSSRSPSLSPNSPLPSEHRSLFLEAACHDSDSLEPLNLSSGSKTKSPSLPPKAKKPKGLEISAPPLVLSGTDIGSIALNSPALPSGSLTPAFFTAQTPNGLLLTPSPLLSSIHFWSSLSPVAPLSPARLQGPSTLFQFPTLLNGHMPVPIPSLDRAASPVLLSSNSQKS
A digest of the protocol: as §1

ELF1, sequence (P32519 whole entry): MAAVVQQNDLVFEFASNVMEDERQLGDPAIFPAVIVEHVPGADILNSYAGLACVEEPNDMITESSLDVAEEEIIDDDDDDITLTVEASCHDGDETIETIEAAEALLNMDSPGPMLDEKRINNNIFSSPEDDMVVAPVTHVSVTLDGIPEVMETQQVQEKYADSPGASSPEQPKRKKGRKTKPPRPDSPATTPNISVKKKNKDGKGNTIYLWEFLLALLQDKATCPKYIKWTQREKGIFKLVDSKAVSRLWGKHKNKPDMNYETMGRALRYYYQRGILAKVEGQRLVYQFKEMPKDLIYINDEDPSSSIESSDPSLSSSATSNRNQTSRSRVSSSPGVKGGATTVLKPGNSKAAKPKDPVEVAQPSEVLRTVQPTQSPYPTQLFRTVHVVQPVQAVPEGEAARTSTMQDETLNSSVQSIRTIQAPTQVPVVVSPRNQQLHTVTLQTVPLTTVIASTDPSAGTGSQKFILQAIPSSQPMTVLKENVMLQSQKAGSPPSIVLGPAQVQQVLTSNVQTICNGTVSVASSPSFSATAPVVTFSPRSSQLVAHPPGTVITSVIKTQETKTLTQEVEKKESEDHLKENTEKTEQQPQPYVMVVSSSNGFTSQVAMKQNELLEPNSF
SPIB, sequence (Q01892 whole entry): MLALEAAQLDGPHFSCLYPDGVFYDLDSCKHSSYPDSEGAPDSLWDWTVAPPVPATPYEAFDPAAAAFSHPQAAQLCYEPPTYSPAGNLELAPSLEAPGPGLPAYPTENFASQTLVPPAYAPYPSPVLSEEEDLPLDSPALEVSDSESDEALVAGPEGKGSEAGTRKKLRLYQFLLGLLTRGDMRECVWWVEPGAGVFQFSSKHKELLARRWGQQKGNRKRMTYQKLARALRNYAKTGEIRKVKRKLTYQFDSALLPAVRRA

As for CTTTGG, the binding signal is 1.15 fold enrichment (6-mer frequency, TF over GST control) in the assay with FLI1; 1.12 fold enrichment (6-mer frequency, TF over GST control) in the assay with ELK1; 1.21 fold enrichment (6-mer frequency, TF over GST control) with GABPA; 1.07 fold enrichment (6-mer frequency, TF over GST control) in the assay with ERG; 1.17 fold enrichment (6-mer frequency, TF over GST control) in the assay with ELF1; 1.11 fold enrichment (6-mer frequency, TF over GST control) with EHF. The binding signal is 1.21 fold enrichment (6-mer frequency, TF over GST control) with SPI1; 1.04 fold enrichment (6-mer frequency, TF over GST control) with SPIB; 1.13 fold enrichment (6-mer frequency, TF over GST control) in the assay with ELK3.
Take ATCCTT: the binding signal with FLI1 was 1.72 fold enrichment (6-mer frequency, TF over GST control); with ELK1, 1.62 fold enrichment (6-mer frequency, TF over GST control); in the assay with GABPA it was 1.64 fold enrichment (6-mer frequency, TF over GST control); with ERG it was 1.78 fold enrichment (6-mer frequency, TF over GST control); with ELF1, 1.6 fold enrichment (6-mer frequency, TF over GST control); with EHF it was 1.68 fold enrichment (6-mer frequency, TF over GST control). For the same sequence, the binding signal in the assay with SPI1 is 1.7 fold enrichment (6-mer frequency, TF over GST control); in the assay with SPIB, 1.67 fold enrichment (6-mer frequency, TF over GST control); in the assay with ELK3 it was 1.68 fold enrichment (6-mer frequency, TF over GST control).
In the case of ATAGAT, the binding signal with FLI1 is 1.16 fold enrichment (6-mer frequency, TF over GST control); with ELK1 it was 1.14 fold enrichment (6-mer frequency, TF over GST control); with GABPA, 1.17 fold enrichment (6-mer frequency, TF over GST control); with ERG, 1.11 fold enrichment (6-mer frequency, TF over GST control); with ELF1, 1.23 fold enrichment (6-mer frequency, TF over GST control); with EHF, 1.17 fold enrichment (6-mer frequency, TF over GST control). The binding signal with SPI1 is 1.07 fold enrichment (6-mer frequency, TF over GST control); in the assay with SPIB, 1.16 fold enrichment (6-mer frequency, TF over GST control); in the assay with ELK3, 1.23 fold enrichment (6-mer frequency, TF over GST control).
Turning to CTCTGA, the binding signal in the assay with FLI1 is 1.18 fold enrichment (6-mer frequency, TF over GST control); in the assay with ELK1, 1.32 fold enrichment (6-mer frequency, TF over GST control); in the assay with GABPA, 1.22 fold enrichment (6-mer frequency, TF over GST control); with ERG it was 1.21 fold enrichment (6-mer frequency, TF over GST control); with ELF1 it was 1.25 fold enrichment (6-mer frequency, TF over GST control); in the assay with EHF, 1.3 fold enrichment (6-mer frequency, TF over GST control). Moreover, the binding signal with SPI1 was 1.17 fold enrichment (6-mer frequency, TF over GST control); with SPIB it was 1.31 fold enrichment (6-mer frequency, TF over GST control); with ELK3 it was 1.12 fold enrichment (6-mer frequency, TF over GST control).
With GCTCCG, the binding signal with FLI1 was 1.37 fold enrichment (6-mer frequency, TF over GST control); with ELK1, 1.4 fold enrichment (6-mer frequency, TF over GST control); with GABPA it was 1.35 fold enrichment (6-mer frequency, TF over GST control); with ERG it was 1.36 fold enrichment (6-mer frequency, TF over GST control); with ELF1 it was 1.32 fold enrichment (6-mer frequency, TF over GST control); in the assay with EHF, 1.45 fold enrichment (6-mer frequency, TF over GST control). Besides, the binding signal was 1.25 fold enrichment (6-mer frequency, TF over GST control) with SPI1; 1.19 fold enrichment (6-mer frequency, TF over GST control) with SPIB; 1.44 fold enrichment (6-mer frequency, TF over GST control) with ELK3.
Consider ACGGAT, for which the binding signal with FLI1 was 1.27 fold enrichment (6-mer frequency, TF over GST control); in the assay with ELK1, 1.21 fold enrichment (6-mer frequency, TF over GST control); with GABPA, 1.21 fold enrichment (6-mer frequency, TF over GST control); in the assay with ERG it was 1.37 fold enrichment (6-mer frequency, TF over GST control); with ELF1, 1.22 fold enrichment (6-mer frequency, TF over GST control); with EHF it was 1.3 fold enrichment (6-mer frequency, TF over GST control). Also, the binding signal with SPI1 is 1.2 fold enrichment (6-mer frequency, TF over GST control); with SPIB, 1.19 fold enrichment (6-mer frequency, TF over GST control); with ELK3, 1.29 fold enrichment (6-mer frequency, TF over GST control).
Turning to CATCCC, the binding signal in the assay with FLI1 is 1.39 fold enrichment (6-mer frequency, TF over GST control); with ELK1 it was 1.22 fold enrichment (6-mer frequency, TF over GST control); with GABPA, 1.24 fold enrichment (6-mer frequency, TF over GST control); in the assay with ERG, 1.29 fold enrichment (6-mer frequency, TF over GST control); with ELF1, 1.29 fold enrichment (6-mer frequency, TF over GST control); with EHF, 1.29 fold enrichment (6-mer frequency, TF over GST control). Also, the binding signal was 1.25 fold enrichment (6-mer frequency, TF over GST control) with SPI1; 1.26 fold enrichment (6-mer frequency, TF over GST control) in the assay with SPIB; 1.24 fold enrichment (6-mer frequency, TF over GST control) with ELK3.
Consider TGCTTC, for which the binding signal with FLI1 was 2.13 fold enrichment (6-mer frequency, TF over GST control); with ELK1, 2.3 fold enrichment (6-mer frequency, TF over GST control); with GABPA it was 2.09 fold enrichment (6-mer frequency, TF over GST control); with ERG, 2.37 fold enrichment (6-mer frequency, TF over GST control); with ELF1 it was 2 fold enrichment (6-mer frequency, TF over GST control); in the assay with EHF it was 2.16 fold enrichment (6-mer frequency, TF over GST control). In addition, the binding signal with SPI1 was 2.24 fold enrichment (6-mer frequency, TF over GST control); with SPIB, 2.31 fold enrichment (6-mer frequency, TF over GST control); with ELK3, 2.47 fold enrichment (6-mer frequency, TF over GST control).
